About 83,000 compounds went through this panel and 20% of them were active in at least one assay; those are over-represented in the sample as a whole.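 Single-dose data. Exposure time 48 hours. Values below 10 considered active.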 Activity calls are given as the source filed them.
system: SF-295 CNS; assay: NCI-60 one-dose screen, 48 h (100 = growth as untreated, 0 = no growth, -100 = all killed); conditions: 10 µM unless noted

SMILES	growth
COc1cc2cc(C(=O)N3C[C@@H](CCl)c4c3cc(OC(=O)N(CCC(=O)N3CCN(C)CC3)C3CCCCC3)c3ccccc43)[nH]c2c(OC)c1OC	-68.3% (active)
Clc1ccc(Nc2nnc(-c3c[nH]c4ccccc34)o2)cc1	68.6% (inactive)
Cc1ccc(S(=O)(=O)N(CCn2ccnc2[N+](=O)[O-])CCn2ccnc2[N+](=O)[O-])cc1	109% (inactive)
O=C(N/N=C/c1ccsc1)c1[nH]c2ccc(Br)cc2c1-c1ccccc1	-87.5% (active)
Cc1ccc2nc(NC(=O)Nc3cccc(Cl)c3)sc2c1	98.8% (inactive)
N/C(=N\c1nc2ccc([N+](=O)[O-])cc2s1)NC(=O)Nc1ccccc1Cl	58.5% (inactive)
COc1ccc(/C=C/C(=O)c2ccc(S(=O)(=O)NCCNc3nc(N(C)C)nc(N4CCOCC4)n3)cc2)cc1	92.5% (inactive)
O=C(NN1C(=O)/C(=C/C=C/c2ccc([N+](=O)[O-])o2)SC1=S)c1ccncc1	-82.8% (active)
Nc1nnc(CS(=O)(=O)c2ccccc2)s1	99.2% (inactive)
CS(=O)(=O)c1ccc(-n2nc(C(=O)NCc3ccccc3)cc2-c2ccc(Cl)cc2)cc1	73.6% (inactive)
Cc1cccc(NCC(=O)N2CCN(c3ncnc4c3cnn4-c3ccccc3)CC2)c1	46.6% (inactive)
CCCCCCCOc1ccc(S(=O)(=O)Nc2ccc(C)c(F)c2C(=O)O)cc1	89.3% (inactive)
O=C(NNC(=O)c1ccc(OCc2nc3ccc(Cl)cc3[nH]2)cc1)Nc1ccc(Cl)c(C(F)(F)F)c1	84.9% (inactive)
OC(c1ccccc1)(c1ccccc1)C1CCN(c2ccc3nnc(Cl)n3n2)CC1	19% (inactive)
CCOC(=O)c1ccc(NC(=S)NC(=O)c2cccc(NC(=O)c3ccc(C)cc3)c2)cc1	90.9% (inactive)
COC(=O)c1cccc(Oc2ccc(NC(=O)Nc3cc(C(F)(F)F)ccc3F)cc2)c1	58.8% (inactive)
CCCn1c(NC(=O)c2cccc(C(N)=O)c2)nc2cc(CN3CCCCC3)ccc21	107% (inactive)
COC(=O)c1c(C(=O)OC)c2c3ccccc3c3ccccc3n2c1C(=O)C(F)(F)F	94.3% (inactive)
CCOc1ccccc1[C@H]1C(C(=O)c2ccc(Cl)cc2)C2(N[C@@H]1c1ccccc1)C(=O)Nc1ccccc12 (stereo partly specified)	9.84% (active)

SMILES	growth
COc1ccc(N=Nc2c(N)nn3c(N)c(C#N)c(-c4ccccc4)nc23)cc1	39.4% (inactive)
O=C(Nc1ccc(S(=O)(=O)N2CCCCC2)cc1)C(Cl)Cl	106% (inactive)
O=C1Nc2ccccc2/C1=C/C(=O)c1cc2ccccc2oc1=O	97.8% (inactive)
C/C(=N\Nc1ccc(C(=O)O)cc1)c1cnn(-c2cc(=O)[nH]c3ccc(C)cc23)c1C	95.5% (inactive)
CN(C)c1nc(NCCNS(=O)(=O)c2ccc(C(=O)/C=C/c3ccccc3)cc2)nc(N2CCOCC2)n1	75.6% (inactive)
COc1cc(CNC(=O)C[C@H](C)CCC=C(C)C)ccc1OCc1cn(-c2ccc(Br)cc2)nn1	63.2% (inactive)
COc1ccc(-n2c(NC(=O)N3CCN(C)CC3)c(C#N)c3ccccc32)cc1	47.1% (inactive)
O=C1CCC(N2C(=O)c3cccc(NCCCCCC(=O)N4CCN(c5ccc6nc7c(nc6c5C(F)(F)F)C(=O)c5ncccc5C7=O)CC4)c3C2=O)C(=O)N1 (stereo unspecified)	-84.1% (active)
O=C(CSc1nc2sc3c(c2c(=O)n1-c1ccc(Cl)cc1)CCCC3)NNC(=O)c1ccc(Br)cc1	84.1% (inactive)
COc1ccc2[nH]c(O)c(N=NC(=O)c3ccc4nc(-c5ccc(Cl)cc5)[nH]c4c3)c2c1	103% (inactive)
COc1cc(/C=N/NC(=O)c2ccc(OCc3nc4ccc(C)cc4[nH]3)cc2)cc(OC)c1OC	40.4% (inactive)
CC(C)(C)C(=O)C1CC(C#N)=C2C=Cc3c(ccc4ccccc34)N21 (stereo unspecified)	83.4% (inactive)
COc1cc(NC(=O)C(C)C)ccc1C(=O)NC(=S)Nc1ccc(S(N)(=O)=O)cc1	84.2% (inactive)
COc1c2c(c(Br)c3c1C(CCc1ccccc1)N(C)CC3)OCO2 (stereo unspecified)	40.6% (inactive)
COc1ccc(CCC2NCCc3c(Br)c4c(c(OC)c32)OCO4)cc1 (stereo unspecified)	4.87% (active)
O=CNc1ccc(-n2cnc3cc(-c4ccc(O)cc4)ccc32)cc1	103% (inactive)
N#CCc1nnc(NC(=O)c2ccc(-n3c(=O)[nH]c4ccccc4c3=O)cc2)s1	93.6% (inactive)
FC(F)(F)c1cc2c(Cl)ncnc2n1CCN1CCOCC1	86.7% (inactive)
Nc1cc(-c2c[nH]c3ccc(Br)cc23)nc2cc(-c3c[nH]c4ccccc34)nn12	-87.6% (active)

system: SF-539 CNS; assay: as above; conditions: 10 µM unless noted

SMILES	growth
COc1cc2cc(C(=O)N3C[C@@H](CCl)c4c3cc(OC(=O)N(CCC(=O)N3CCN(C)CC3)C3CCCCC3)c3ccccc43)[nH]c2c(OC)c1OC	-93% (active)
Clc1ccc(Nc2nnc(-c3c[nH]c4ccccc34)o2)cc1	66.5% (inactive)
Cc1ccc(S(=O)(=O)N(CCn2ccnc2[N+](=O)[O-])CCn2ccnc2[N+](=O)[O-])cc1	97.6% (inactive)
O=C(N/N=C/c1ccsc1)c1[nH]c2ccc(Br)cc2c1-c1ccccc1	-95.5% (active)
Cc1ccc2nc(NC(=O)Nc3cccc(Cl)c3)sc2c1	102% (inactive)
N/C(=N\c1nc2ccc([N+](=O)[O-])cc2s1)NC(=O)Nc1ccccc1Cl	11.1% (inactive)
COc1ccc(/C=C/C(=O)c2ccc(S(=O)(=O)NCCNc3nc(N(C)C)nc(N4CCOCC4)n3)cc2)cc1	83.7% (inactive)
O=C(NN1C(=O)/C(=C/C=C/c2ccc([N+](=O)[O-])o2)SC1=S)c1ccncc1	-100% (active)
Nc1nnc(CS(=O)(=O)c2ccccc2)s1	101% (inactive)
CS(=O)(=O)c1ccc(-n2nc(C(=O)NCc3ccccc3)cc2-c2ccc(Cl)cc2)cc1	99.4% (inactive)
Cc1cccc(NCC(=O)N2CCN(c3ncnc4c3cnn4-c3ccccc3)CC2)c1	59.9% (inactive)
CCCCCCCOc1ccc(S(=O)(=O)Nc2ccc(C)c(F)c2C(=O)O)cc1	102% (inactive)
O=C(NNC(=O)c1ccc(OCc2nc3ccc(Cl)cc3[nH]2)cc1)Nc1ccc(Cl)c(C(F)(F)F)c1	39.3% (inactive)
OC(c1ccccc1)(c1ccccc1)C1CCN(c2ccc3nnc(Cl)n3n2)CC1	51.8% (inactive)
CCOC(=O)c1ccc(NC(=S)NC(=O)c2cccc(NC(=O)c3ccc(C)cc3)c2)cc1	44.9% (inactive)
COC(=O)c1cccc(Oc2ccc(NC(=O)Nc3cc(C(F)(F)F)ccc3F)cc2)c1	34.1% (inactive)
CCCn1c(NC(=O)c2cccc(C(N)=O)c2)nc2cc(CN3CCCCC3)ccc21	107% (inactive)
COC(=O)c1c(C(=O)OC)c2c3ccccc3c3ccccc3n2c1C(=O)C(F)(F)F	95.2% (inactive)
CCOc1ccccc1[C@H]1C(C(=O)c2ccc(Cl)cc2)C2(N[C@@H]1c1ccccc1)C(=O)Nc1ccccc12 (stereo partly specified)	28% (inactive)

SMILES	growth
COc1ccc(N=Nc2c(N)nn3c(N)c(C#N)c(-c4ccccc4)nc23)cc1	-3.46% (active)
O=C(Nc1ccc(S(=O)(=O)N2CCCCC2)cc1)C(Cl)Cl	107% (inactive)
O=C1Nc2ccccc2/C1=C/C(=O)c1cc2ccccc2oc1=O	102% (inactive)
C/C(=N\Nc1ccc(C(=O)O)cc1)c1cnn(-c2cc(=O)[nH]c3ccc(C)cc23)c1C	101% (inactive)
CN(C)c1nc(NCCNS(=O)(=O)c2ccc(C(=O)/C=C/c3ccccc3)cc2)nc(N2CCOCC2)n1	77.1% (inactive)
COc1cc(CNC(=O)C[C@H](C)CCC=C(C)C)ccc1OCc1cn(-c2ccc(Br)cc2)nn1	51.2% (inactive)
COc1ccc(-n2c(NC(=O)N3CCN(C)CC3)c(C#N)c3ccccc32)cc1	14.3% (inactive)
O=C1CCC(N2C(=O)c3cccc(NCCCCCC(=O)N4CCN(c5ccc6nc7c(nc6c5C(F)(F)F)C(=O)c5ncccc5C7=O)CC4)c3C2=O)C(=O)N1 (stereo unspecified)	-95.4% (active)
O=C(CSc1nc2sc3c(c2c(=O)n1-c1ccc(Cl)cc1)CCCC3)NNC(=O)c1ccc(Br)cc1	-29.5% (active)
COc1ccc2[nH]c(O)c(N=NC(=O)c3ccc4nc(-c5ccc(Cl)cc5)[nH]c4c3)c2c1	67.6% (inactive)
COc1cc(/C=N/NC(=O)c2ccc(OCc3nc4ccc(C)cc4[nH]3)cc2)cc(OC)c1OC	49.2% (inactive)
CC(C)(C)C(=O)C1CC(C#N)=C2C=Cc3c(ccc4ccccc34)N21 (stereo unspecified)	67.4% (inactive)
COc1cc(NC(=O)C(C)C)ccc1C(=O)NC(=S)Nc1ccc(S(N)(=O)=O)cc1	88.9% (inactive)
COc1c2c(c(Br)c3c1C(CCc1ccccc1)N(C)CC3)OCO2 (stereo unspecified)	-8.69% (active)
COc1ccc(CCC2NCCc3c(Br)c4c(c(OC)c32)OCO4)cc1 (stereo unspecified)	-39.4% (active)
O=CNc1ccc(-n2cnc3cc(-c4ccc(O)cc4)ccc32)cc1	60.5% (inactive)
N#CCc1nnc(NC(=O)c2ccc(-n3c(=O)[nH]c4ccccc4c3=O)cc2)s1	97.9% (inactive)
FC(F)(F)c1cc2c(Cl)ncnc2n1CCN1CCOCC1	87% (inactive)
Nc1cc(-c2c[nH]c3ccc(Br)cc23)nc2cc(-c3c[nH]c4ccccc34)nn12	-93.5% (active)

Reference: PubChem BioAssay (NCI)
